Results taken from ChEMBL document CHEMBL1961873, “Compounds: GSK PKIS; Assays: Nanosyn kinase panel” (2012).

Assays:
[1] = test system: Proto-oncogene tyrosine-protein kinase receptor Ret (Homo sapiens), P07949 [Y791F]; conditions: at 1 µM
[2] = molecular target: Macrophage-stimulating protein receptor (Homo sapiens) (UniProt Q04912); conditions: at 0.1 µM
[3] = molecular target: Macrophage-stimulating protein receptor (Homo sapiens) (UniProt Q04912); conditions: at 1 µM
[4] = molecular target: Proto-oncogene tyrosine-protein kinase ROS (Homo sapiens) (UniProt P08922); conditions: at 0.1 µM
Proto-oncogene tyrosine-protein kinase ROS (Homo sapiens), sequence (P08922 whole entry): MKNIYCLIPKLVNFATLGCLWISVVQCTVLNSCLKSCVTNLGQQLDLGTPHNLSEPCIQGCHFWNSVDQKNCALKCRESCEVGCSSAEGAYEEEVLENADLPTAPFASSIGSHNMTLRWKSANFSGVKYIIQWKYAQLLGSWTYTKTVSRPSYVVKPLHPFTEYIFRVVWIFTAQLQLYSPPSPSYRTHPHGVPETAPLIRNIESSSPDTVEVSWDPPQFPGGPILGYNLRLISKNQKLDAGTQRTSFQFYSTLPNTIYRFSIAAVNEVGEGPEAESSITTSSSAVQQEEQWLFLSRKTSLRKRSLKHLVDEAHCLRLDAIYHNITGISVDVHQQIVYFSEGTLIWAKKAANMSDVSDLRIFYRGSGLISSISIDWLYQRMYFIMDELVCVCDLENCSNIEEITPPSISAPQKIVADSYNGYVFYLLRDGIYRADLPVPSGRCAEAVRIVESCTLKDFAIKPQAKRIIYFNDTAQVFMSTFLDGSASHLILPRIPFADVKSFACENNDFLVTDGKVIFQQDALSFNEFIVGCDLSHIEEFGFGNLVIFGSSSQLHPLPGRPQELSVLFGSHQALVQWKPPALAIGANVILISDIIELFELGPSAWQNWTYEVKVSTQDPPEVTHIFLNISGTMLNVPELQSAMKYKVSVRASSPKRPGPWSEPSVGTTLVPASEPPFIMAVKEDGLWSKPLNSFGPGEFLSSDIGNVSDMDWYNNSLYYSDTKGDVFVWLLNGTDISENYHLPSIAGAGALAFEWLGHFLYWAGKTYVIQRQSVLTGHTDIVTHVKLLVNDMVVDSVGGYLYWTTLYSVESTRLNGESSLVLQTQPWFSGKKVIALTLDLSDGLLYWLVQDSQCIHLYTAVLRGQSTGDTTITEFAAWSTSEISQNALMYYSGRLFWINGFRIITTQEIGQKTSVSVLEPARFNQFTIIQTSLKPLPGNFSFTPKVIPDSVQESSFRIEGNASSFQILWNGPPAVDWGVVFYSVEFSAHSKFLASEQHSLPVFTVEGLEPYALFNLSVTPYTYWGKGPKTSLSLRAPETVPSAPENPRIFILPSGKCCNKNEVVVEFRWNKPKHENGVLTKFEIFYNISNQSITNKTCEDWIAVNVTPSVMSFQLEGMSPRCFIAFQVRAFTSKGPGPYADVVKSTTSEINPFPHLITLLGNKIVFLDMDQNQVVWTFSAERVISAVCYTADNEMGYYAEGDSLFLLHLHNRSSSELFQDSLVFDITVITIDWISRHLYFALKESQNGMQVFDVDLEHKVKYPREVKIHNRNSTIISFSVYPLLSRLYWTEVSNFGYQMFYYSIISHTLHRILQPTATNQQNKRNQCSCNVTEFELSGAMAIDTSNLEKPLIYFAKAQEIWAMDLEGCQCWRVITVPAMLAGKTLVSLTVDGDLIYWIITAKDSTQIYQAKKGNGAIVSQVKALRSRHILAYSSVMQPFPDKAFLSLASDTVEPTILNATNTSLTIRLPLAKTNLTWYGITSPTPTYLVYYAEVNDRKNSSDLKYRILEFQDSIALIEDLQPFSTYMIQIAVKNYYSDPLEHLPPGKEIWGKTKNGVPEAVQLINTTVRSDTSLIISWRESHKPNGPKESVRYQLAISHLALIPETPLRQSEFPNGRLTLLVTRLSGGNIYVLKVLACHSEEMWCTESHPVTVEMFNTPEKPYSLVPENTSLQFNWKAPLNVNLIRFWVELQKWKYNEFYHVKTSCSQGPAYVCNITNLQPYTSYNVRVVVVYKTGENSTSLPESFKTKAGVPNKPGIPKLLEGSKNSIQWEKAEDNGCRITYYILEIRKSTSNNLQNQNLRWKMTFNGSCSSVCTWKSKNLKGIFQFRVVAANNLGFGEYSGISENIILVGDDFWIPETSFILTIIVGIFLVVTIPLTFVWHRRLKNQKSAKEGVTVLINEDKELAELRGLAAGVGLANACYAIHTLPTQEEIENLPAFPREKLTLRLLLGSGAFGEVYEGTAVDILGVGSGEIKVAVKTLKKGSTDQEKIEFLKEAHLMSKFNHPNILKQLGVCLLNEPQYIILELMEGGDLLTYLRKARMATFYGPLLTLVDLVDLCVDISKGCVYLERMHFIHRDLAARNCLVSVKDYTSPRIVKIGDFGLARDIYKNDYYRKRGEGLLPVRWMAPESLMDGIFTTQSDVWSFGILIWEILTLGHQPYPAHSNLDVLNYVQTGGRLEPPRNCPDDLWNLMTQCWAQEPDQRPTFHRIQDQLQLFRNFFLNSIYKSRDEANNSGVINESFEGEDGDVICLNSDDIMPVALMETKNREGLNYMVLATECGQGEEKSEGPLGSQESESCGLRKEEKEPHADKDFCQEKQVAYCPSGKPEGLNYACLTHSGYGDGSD

[5] = molecular target: Proto-oncogene tyrosine-protein kinase ROS (Homo sapiens) (UniProt P08922); conditions: at 1 µM
[6] = molecular target: Proto-oncogene tyrosine-protein kinase Src (Homo sapiens) (UniProt P12931); conditions: at 0.1 µM
Proto-oncogene tyrosine-protein kinase Src (Homo sapiens), sequence (P12931 2-536 limits assumed): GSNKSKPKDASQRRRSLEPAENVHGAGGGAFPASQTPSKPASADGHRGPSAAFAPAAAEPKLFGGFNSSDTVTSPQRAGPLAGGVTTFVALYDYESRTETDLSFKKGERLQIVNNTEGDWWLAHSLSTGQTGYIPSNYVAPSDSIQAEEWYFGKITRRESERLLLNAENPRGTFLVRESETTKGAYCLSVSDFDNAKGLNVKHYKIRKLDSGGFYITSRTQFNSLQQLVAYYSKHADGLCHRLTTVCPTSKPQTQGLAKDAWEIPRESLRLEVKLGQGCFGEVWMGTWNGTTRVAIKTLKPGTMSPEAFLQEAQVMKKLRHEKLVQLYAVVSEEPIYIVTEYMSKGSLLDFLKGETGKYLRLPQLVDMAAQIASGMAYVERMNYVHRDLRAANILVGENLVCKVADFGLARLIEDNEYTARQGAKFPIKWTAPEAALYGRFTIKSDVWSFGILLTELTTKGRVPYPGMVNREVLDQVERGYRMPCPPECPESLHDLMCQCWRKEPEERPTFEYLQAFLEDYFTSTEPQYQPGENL

[7] = molecular target: Proto-oncogene tyrosine-protein kinase Src (Homo sapiens) (UniProt P12931); conditions: at 1 µM
[8] = molecular target: Tyrosine-protein kinase Srms (Homo sapiens) (UniProt Q9H3Y6); conditions: at 0.1 µM
[9] = molecular target: Tyrosine-protein kinase Srms (Homo sapiens) (UniProt Q9H3Y6); conditions: at 1 µM
[10] = molecular target: Tyrosine-protein kinase SYK (Homo sapiens) (UniProt P43405); conditions: at 0.1 µM
[11] = molecular target: Tyrosine-protein kinase SYK (Homo sapiens) (UniProt P43405); conditions: at 1 µM
[12] = molecular target: T1, Tyrosine-protein kinase Tec (Homo sapiens) (UniProt P42680); conditions: at 0.1 µM
T1 sequence (whole entry): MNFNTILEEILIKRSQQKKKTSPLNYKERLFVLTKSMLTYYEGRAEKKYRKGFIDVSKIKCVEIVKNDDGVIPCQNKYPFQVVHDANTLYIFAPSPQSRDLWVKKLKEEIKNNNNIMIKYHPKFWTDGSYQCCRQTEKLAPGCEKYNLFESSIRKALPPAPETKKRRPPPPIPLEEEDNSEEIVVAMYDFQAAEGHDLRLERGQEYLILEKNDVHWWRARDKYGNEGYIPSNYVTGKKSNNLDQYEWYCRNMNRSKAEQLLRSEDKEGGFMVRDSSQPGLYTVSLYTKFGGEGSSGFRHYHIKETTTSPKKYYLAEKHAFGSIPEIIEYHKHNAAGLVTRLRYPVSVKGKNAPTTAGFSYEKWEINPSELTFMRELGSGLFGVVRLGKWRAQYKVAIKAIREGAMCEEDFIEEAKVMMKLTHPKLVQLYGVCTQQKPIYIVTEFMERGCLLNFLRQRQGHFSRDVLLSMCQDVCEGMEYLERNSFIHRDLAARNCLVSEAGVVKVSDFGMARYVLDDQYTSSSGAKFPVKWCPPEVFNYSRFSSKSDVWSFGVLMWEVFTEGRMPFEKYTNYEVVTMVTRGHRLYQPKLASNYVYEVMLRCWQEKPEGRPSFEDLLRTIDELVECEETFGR

[13] = molecular target: T1, Tyrosine-protein kinase Tec (Homo sapiens); conditions: at 1 µM
[14] = molecular target: Angiopoietin-1 receptor (Homo sapiens) (UniProt Q02763); conditions: at 0.1 µM
Angiopoietin-1 receptor (Homo sapiens), sequence (Q02763 whole entry): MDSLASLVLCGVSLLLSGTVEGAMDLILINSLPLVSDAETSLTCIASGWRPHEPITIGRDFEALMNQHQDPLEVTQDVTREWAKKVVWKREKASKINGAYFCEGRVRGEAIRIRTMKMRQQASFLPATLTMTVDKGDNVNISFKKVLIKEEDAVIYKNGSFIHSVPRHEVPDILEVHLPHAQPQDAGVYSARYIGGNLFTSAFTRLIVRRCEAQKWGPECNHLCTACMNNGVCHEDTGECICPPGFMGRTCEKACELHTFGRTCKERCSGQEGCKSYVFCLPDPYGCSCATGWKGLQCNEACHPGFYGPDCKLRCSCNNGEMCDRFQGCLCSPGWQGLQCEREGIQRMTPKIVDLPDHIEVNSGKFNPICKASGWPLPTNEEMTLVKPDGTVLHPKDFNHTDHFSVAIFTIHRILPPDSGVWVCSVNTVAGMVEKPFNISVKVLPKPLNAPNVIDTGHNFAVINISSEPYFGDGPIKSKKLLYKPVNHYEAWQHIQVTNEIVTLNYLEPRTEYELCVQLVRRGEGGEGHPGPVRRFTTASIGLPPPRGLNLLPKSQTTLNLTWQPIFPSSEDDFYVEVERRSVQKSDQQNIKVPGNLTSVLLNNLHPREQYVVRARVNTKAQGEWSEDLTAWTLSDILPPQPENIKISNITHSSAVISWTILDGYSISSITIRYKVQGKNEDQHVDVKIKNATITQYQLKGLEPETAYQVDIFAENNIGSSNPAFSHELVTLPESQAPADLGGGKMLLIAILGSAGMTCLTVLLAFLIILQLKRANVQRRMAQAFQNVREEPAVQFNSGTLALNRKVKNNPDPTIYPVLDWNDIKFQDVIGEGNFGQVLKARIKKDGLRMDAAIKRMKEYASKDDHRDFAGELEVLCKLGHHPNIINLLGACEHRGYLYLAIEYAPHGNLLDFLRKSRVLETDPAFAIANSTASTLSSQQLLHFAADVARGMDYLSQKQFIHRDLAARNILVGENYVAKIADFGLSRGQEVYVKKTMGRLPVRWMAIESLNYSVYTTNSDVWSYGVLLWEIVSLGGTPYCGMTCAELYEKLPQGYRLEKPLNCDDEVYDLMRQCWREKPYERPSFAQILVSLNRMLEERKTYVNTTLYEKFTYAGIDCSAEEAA

[15] = molecular target: Angiopoietin-1 receptor (Homo sapiens) (UniProt Q02763); conditions: at 1 µM
[16] = molecular target: T2, Non-receptor tyrosine-protein kinase TNK1 (Homo sapiens) (UniProt Q13470); conditions: at 0.1 µM
T2 sequence (whole entry): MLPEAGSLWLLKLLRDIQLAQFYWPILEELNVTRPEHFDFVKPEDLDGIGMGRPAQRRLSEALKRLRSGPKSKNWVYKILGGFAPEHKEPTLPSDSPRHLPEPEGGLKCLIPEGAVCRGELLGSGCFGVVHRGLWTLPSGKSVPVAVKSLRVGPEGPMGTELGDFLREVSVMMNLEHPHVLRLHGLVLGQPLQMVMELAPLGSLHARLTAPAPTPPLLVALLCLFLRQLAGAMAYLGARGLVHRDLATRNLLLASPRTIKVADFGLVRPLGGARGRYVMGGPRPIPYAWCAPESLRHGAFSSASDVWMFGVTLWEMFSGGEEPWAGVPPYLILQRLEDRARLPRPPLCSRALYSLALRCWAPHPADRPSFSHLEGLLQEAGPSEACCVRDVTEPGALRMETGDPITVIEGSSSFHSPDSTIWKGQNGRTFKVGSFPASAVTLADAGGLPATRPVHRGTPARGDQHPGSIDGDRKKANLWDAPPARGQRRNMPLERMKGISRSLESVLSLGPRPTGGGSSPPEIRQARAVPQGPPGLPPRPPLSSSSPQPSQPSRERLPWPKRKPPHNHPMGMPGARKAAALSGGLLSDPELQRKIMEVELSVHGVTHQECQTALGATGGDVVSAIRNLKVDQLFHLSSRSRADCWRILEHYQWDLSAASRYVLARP

[17] = molecular target: T2, Non-receptor tyrosine-protein kinase TNK1 (Homo sapiens); conditions: at 1 µM
[18] = molecular target: Activated CDC42 kinase 1 (Homo sapiens) (UniProt Q07912); conditions: at 0.1 µM
[19] = molecular target: Activated CDC42 kinase 1 (Homo sapiens) (UniProt Q07912); conditions: at 1 µM
[20] = molecular target: High affinity nerve growth factor receptor (Homo sapiens) (UniProt P04629); conditions: at 0.1 µM;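 note: each value is a mean of replicate percent inhibition readings against TRKA kinase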
High affinity nerve growth factor receptor (Homo sapiens), sequence (P04629 33-796 limits assumed): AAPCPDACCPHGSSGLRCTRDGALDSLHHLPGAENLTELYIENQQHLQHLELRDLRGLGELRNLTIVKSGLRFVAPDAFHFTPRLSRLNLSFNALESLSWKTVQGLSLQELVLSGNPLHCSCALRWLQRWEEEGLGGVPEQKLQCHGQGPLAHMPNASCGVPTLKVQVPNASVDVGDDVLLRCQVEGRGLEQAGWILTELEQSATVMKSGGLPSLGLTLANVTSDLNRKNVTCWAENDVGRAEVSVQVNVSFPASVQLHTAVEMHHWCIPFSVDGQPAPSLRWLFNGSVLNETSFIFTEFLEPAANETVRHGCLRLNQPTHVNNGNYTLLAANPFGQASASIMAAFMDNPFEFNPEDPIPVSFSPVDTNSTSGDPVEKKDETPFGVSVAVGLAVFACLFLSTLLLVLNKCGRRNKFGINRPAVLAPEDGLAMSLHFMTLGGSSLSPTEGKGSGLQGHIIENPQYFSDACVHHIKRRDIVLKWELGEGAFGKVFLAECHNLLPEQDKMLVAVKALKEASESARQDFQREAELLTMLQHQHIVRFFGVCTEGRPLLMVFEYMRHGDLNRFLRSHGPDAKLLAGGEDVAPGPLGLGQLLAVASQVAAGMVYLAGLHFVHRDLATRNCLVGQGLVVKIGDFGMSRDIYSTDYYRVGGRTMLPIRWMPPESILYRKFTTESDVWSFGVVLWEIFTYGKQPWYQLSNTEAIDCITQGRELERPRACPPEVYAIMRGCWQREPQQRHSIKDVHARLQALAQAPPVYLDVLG

| SMILES | inhibition [1] [%] | inhibition [2] [%] | inhibition [3] [%] | inhibition [4] [%] | inhibition [5] [%] | inhibition [6] [%] | inhibition [7] [%] | inhibition [8] [%] | inhibition [9] [%] | inhibition [10] [%] | inhibition [11] [%] | inhibition [12] [%] | inhibition [13] [%] | inhibition [14] [%] | inhibition [15] [%] | inhibition [16] [%] | inhibition [17] [%] | inhibition [18] [%] | inhibition [19] [%] | inhibition [20] [%] |
| --- | --- | --- | --- | --- | --- | --- | --- | --- | --- | --- | --- | --- | --- | --- | --- | --- | --- | --- | --- | --- |
| CCCN1CCC=C(c2ccc(Nc3nc(Nc4ccccc4C(N)=O)c4cc[nH]c4n3)c(C)c2)C1 | 25.8 | 7.2 | 11.6 | 24.3 | 61.2 | 8.87 | 17.4 | -3.15 | 0.8 | -0.42 | 1.61 | 6.08 | 8.24 | 3.32 | 3.76 | 26.4 | 70.1 | 1 | 12.7 | 2.13 |
| COC(=O)Nc1nc2cc(Oc3cccc(NC(=O)Nc4cc(C(F)(F)F)ccc4F)c3)ccc2[nH]1 | 38.9 | 6.28 | -2.46 | 1.83 | 2.46 | 9.23 | 5.13 | 0.35 | -1.15 | 0.17 | -0.22 | 1.48 | 2.64 | 1.09 | 5.44 | -0.45 | -3.58 | -0.5 | -1.08 | -2.72 |
| CCCN1CCC(Oc2cc(Nc3nc(Nc4cccc(F)c4C(N)=O)c4cc[nH]c4n3)c(OC)cc2Cl)CC1 | 16.9 | 1.16 | 6.9 | 8.27 | 38.9 | -3.73 | 6.62 | 2.85 | 0.37 | 1.01 | 2.76 | 1 | 3.16 | 4.02 | 10.1 | -2.66 | 1.46 | -0.19 | 2.16 | 2.22 |
| Fc1cccc(COc2ccc(Nc3ncnc4cc(-c5ccc[nH]5)sc34)cc2Cl)c1 | 15.8 | 4.56 | 4.33 | 9.9 | 12.1 | 3.22 | 6.79 | -0.83 | 1.08 | 1.5 | 2.33 | -0.22 | 3.69 | 2.27 | 8.54 | 1.22 | 1.7 | 0.28 | 0.88 | 2.39 |
| O=C1NC(=O)C(N2CCc3ccccc32)=C1c1ccc(Cl)cc1 | 10.4 | -2.48 | 2.52 | 10.9 | 14.1 | 5.94 | 15.5 | -2.77 | 0.25 | -4.42 | -1.26 | 6.1 | 9.11 | 5.59 | 8.86 | 4.03 | -0.43 | 3.17 | 1.5 | 4.36 |
| COc1cc2c(cc1Nc1nc(N3CCc4ccccc43)c3cc[nH]c3n1)N(C(=O)CN(C)C)CC2 | 8.94 | -4.18 | 4.66 | 70.2 | 79.2 | 1.56 | 8.12 | 0.05 | -1.29 | 0.91 | -0.01 | 2.67 | 7.6 | -0.77 | 1.37 | 1.17 | 12 | 0.63 | 1.93 | 0.79 |
| CN1CCC(C(=O)Nc2n[nH]c3nnc(-c4ccccc4)cc23)CC1 | 10 | -1.52 | 14.1 | 5.55 | 9.8 | 9.17 | 8.13 | -0.14 | -5.75 | -4.25 | -1.15 | 3.47 | 4.52 | 2.55 | 7 | 2.98 | 7.95 | 1.4 | 1.85 | 0.43 |
| CS(=O)(=O)CCN(CC#N)Cc1ccc(-c2ccc3ncnc(Nc4ccc(OCc5cccc(F)c5)c(Cl)c4)c3c2)o1 | 3.1 | 0.07 | 0.14 | 6.53 | 4.3 | 3.38 | 4.01 | 1.13 | -1.83 | 1.85 | 1.94 | -2.12 | -1.96 | 2.27 | 1.84 | 2.76 | 23.2 | -0.59 | 0.01 | 2.64 |
| c1cnn2ncc(-c3ccnc(Nc4ccc5c(c4)OCCO5)n3)c2c1 | 26.2 | 4.39 | 16.8 | 79.9 | 82.7 | -0.83 | 32.3 | -0.57 | 1.78 | -8.51 | 13.2 | 6.85 | 19.8 | 3.72 | 20.5 | 18.1 | 64.5 | 3.29 | 21.7 | 5.45 |
| COc1cc2ncn(-c3cc(OCc4ccccc4C(F)(F)F)c(C(N)=O)s3)c2cc1OC | 50.6 | 4.5 | 8.36 | 5.76 | 20.6 | 8.15 | 21.2 | -2.2 | -0.81 | -2.39 | -7.75 | -1.86 | 7.03 | 6.11 | 20.9 | 12.5 | 59.1 | 0.63 | 6.53 | 2.57 |
| CC1=C(C(=O)Nc2ccc3[nH]ncc3c2)C(c2ccc(F)cc2)NC(=O)N1 (stereo not given) | 42.4 | 4.69 | 21.4 | 7.19 | 29.2 | -8.18 | 4.28 | 0.2 | 2.69 | 0.2 | 1.72 | 2.11 | 2.37 | 0.66 | 3.1 | 4.95 | 31.2 | 0.84 | 3.68 | 0.85 |
| CC(C)=Cc1cccc2c1/C(=N/Nc1ccc(S(N)(=O)=O)cc1)C(=O)N2 | 50.3 | 2.03 | 4.1 | -0.28 | 20 | 10.8 | 46.4 | 3.21 | 4.02 | 2.78 | -2.03 | 2.44 | 10.1 | 0.37 | 3.74 | 9.88 | 65.6 | 0.01 | 2.76 | 6.87 |
| CCc1cccc(NC(=O)Nc2ccc(Oc3ccc4nc(NC(=O)OC)[nH]c4c3)cc2)c1 | 74.6 | 5.94 | 5.62 | -0.48 | 0.49 | 0.79 | 5.84 | 0.61 | 1.28 | 2.75 | -0.99 | 2.07 | 3.91 | 46.2 | 55.7 | 3.34 | 13.8 | -0.42 | 1.35 | 30.8 |
